“And” between values parts separate entries of the source, which are not always exact repeats. Identical values can stand only once. Results filed as inconclusive are left out. A structure can be active in one record and inactive in another. The source made the active and inactive calls. Calls follow the shape of the dose curve; as a rule, active = well fitted inhibition curve with a large enough effect; inconclusive = small, poorly fitted or top-dose-only effect; inactive = flat fitted curve, though single readings scatter.
% is scaled to controls: 0 for no effect and ±100 for the full control effect; potency is read from the fitted curve at half-maximal effect.

One assay has as its system HEK293. Kind of assay: Cytotoxic Profiling of Annotated Libraries Using Quantitative High-Throughput Screening (AID 1296008). Also: nearly all actives have a fitted effect of over 60% in size. The settings on record: Five cell lines viability, CellTiter-Glo ATP luminescence, 48-72 h; max response: stronger effect = lower value. Put shortly:
(§1)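 Cytotoxicity was measured as CellTiter-Glo ATP luminescence, read after 10 min at room temperature. Compound treatment of the cells lasted 48 or 72 hr at 37 degrees Celsius in a qHTS format.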
In the case of `CCOCC(O)COc1ccc(NC(=O)CC[S+](C)C)cc1` (configuration not stated), the max response is -1.76% (inactive) and 3.69% (inactive).
On to `COc1cc(NS(=O)(=O)c2ccc(N)cc2)nc(OC)n1`, for which the max response was 4.64% (inactive) and 3.91% (inactive).
As for `COC(=O)Nc1nc2ccc(C(=O)c3ccccc3)cc2[nH]1`, the max response is -90.7% (inactive).
Consider `CCCc1cc(C(N)=S)ccn1`, for which the max response is -0.75% (inactive) and -9.47% (inactive).
For `O=C(O)c1cn(C2CC2)c2cc(N3CCNCC3)c(F)cc2c1=O`, the outcome was inactive.
Still for that read-out and setting: the same measure for `Cc1noc(NS(=O)(=O)c2ccc(N)cc2)c1C`: “inactive”.
For the compound `CN(C)CCc1c[nH]c2ccc(CS(=O)(=O)N3CCCC3)cc12`, the max response is -11.2% (inactive) and 1.86% (inactive).
As for `CO[C@@H]1[C@@H](OC(N)=O)[C@@H](O)[C@H](Oc2ccc3c(O)c(NC(=O)c4ccc(O)c(CC=C(C)C)c4)c(=O)oc3c2C)OC1(C)C`, the compound was classed as inactive.
Same read-out and setting: the same measure for `CCOc1cc(N)c(Cl)cc1C(=O)NCC1CN(Cc2ccc(F)cc2)CCO1` (configuration not stated): “inactive”.
With `CCC(=O)O[C@]1(C(=O)SCF)[C@H](C)C[C@H]2[C@@H]3C[C@H](F)C4=CC(=O)C=C[C@]4(C)[C@@]3(F)[C@@H](O)C[C@@]21C`, the max response is 1.44% (inactive) and 1.99% (inactive).
As for `Cc1oc(=O)oc1CN1CCN(c2cc3c(cc2F)c(=O)c(C(=O)O)c2n3C(C)S2)CC1` (configuration not stated), the max response was 0.387% (inactive) and 0.715% (inactive).
As to `NC1(c2ccc(-c3nc4ccn5c(=O)[nH]nc5c4cc3-c3ccccc3)cc2)CCC1`, the Potency was 3.32 µM (active) and 2.37 µM (active) and 3.26 µM (active).
In the case of `OC(Cn1cncn1)(Cn1cncn1)c1ccc(F)cc1F`, the max response is -0.0788% (inactive) and -5.53% (inactive).
Turning to `Cn1c(=O)c2c(ncn2CC(O)CO)n(C)c1=O` (configuration not stated), the max response is -3.34% (inactive) and -13.7% (inactive).
For the compound `CN(CCOc1ccc(CC2SC(=O)NC2=O)cc1)c1ccccn1` (configuration not stated), the max response was 2.68% (inactive) and the compound was called inactive.
Consider `COC(c1ccccc1)(c1ccccc1)[C@H](Oc1nc(C)cc(C)n1)C(=O)O`, for which the max response was -24.1% (inactive) and 3.62% (inactive).
Turning to `CCc1cc(C(N)=S)ccn1`, the max response is -11.8% (inactive) and the result was inactive.
On to `COCCCOc1cc(C[C@@H](C[C@H](N)[C@@H](O)C[C@H](C(=O)NCC(C)(C)C(N)=O)C(C)C)C(C)C)ccc1OC`, for which the result was inactive.
For `CCN(C)C(=O)Oc1cccc([C@H](C)N(C)C)c1`, the max response is -9.47% (inactive) and the result was inactive.
As to `CCn1cc(C(=O)O)c(=O)c2cc(F)c(N3CCNCC3)nc21`, the max response is -5.1% (inactive) and the compound was classed as inactive.
For `CC[C@H](NC(C)C)[C@H](O)c1ccc(O)c2[nH]c(=O)ccc12`, the call was inactive.
For `CC(C)OC(=O)C(C(=O)OC(C)C)=C1SC=CS1`, the max response was -6.55% (inactive).
On the same count and under the same terms, with `COc1ccc(-c2ccc3cc(C(=O)O)ccc3c2)cc1C12CC3CC(CC(C3)C1)C2` the figure was 3.2% (inactive).
As to `O=S(=O)(c1cccc2cnccc12)N1CCCNCC1`, the max response was -25.6% (inactive) and the compound was called inactive.
Consider `CNC1CCCN(c2c(F)cc3c(=O)c(C(=O)O)cn(C4CC4)c3c2OC)C1` (configuration not stated), for which the max response is -0.681% (inactive) and -8.47% (inactive).
Regarding `COc1ccc2c(c1)c(CC(=O)OCC(=O)O)c(C)n2C(=O)c1ccc(Cl)cc1`, the max response was -16.6% (inactive) and the result was inactive.

For a further assay, the system named is HaCat. Described as above. To be noted: Five cell lines viability, CellTiter-Glo ATP luminescence, 48-72 h; max response: stronger effect = lower value. Put shortly: as §1
(In general: Cellular ATP, detected with luciferase, serves as a proxy for viable cell number.)
Consider `CCCN[C@H]1CCc2nc(N)sc2C1`, for which the max response was 3.55% (inactive) and the call was inactive.
Take `CCOCC(O)COc1ccc(NC(=O)CC[S+](C)C)cc1` (configuration not stated): the max response is 4.61% (inactive) and the compound was classed as inactive.
With `COc1cc(NS(=O)(=O)c2ccc(N)cc2)nc(OC)n1`, the compound was classed as inactive.
Take `COC(=O)Nc1nc2ccc(C(=O)c3ccccc3)cc2[nH]1`: the max response was 4.64% (inactive) and the outcome was inactive.
As for `O=C(N[C@H](CO)[C@H](O)c1ccc([N+](=O)[O-])cc1)C(Cl)Cl`, the max response was -14.6% (inactive) and -20.9% (inactive).
Turning to `CCCc1cc(C(N)=S)ccn1`, the max response is 0.608% (inactive) and the compound was classed as inactive.
As to `O=C(O)c1cn(C2CC2)c2cc(N3CCNCC3)c(F)cc2c1=O`, the compound was called inactive.
Consider `O=C(O)CCn1c2c(c3ccccc31)C[C@H](NS(=O)(=O)c1ccc(F)cc1)CC2`, for which the max response was 4.42% (inactive) and 4.82% (inactive); the outcome was inactive.
With `Cc1noc(NS(=O)(=O)c2ccc(N)cc2)c1C`, the max response is 1.98% (inactive) and the compound was classed as inactive.
For the compound `CCn1cc(C(=O)O)c(=O)c2cc(F)c(N3CCN(C)CC3)cc21`, the max response is -4.37% (inactive) and the compound was classed as inactive.
Turning to `O=C(O)CSCC(=O)NC1CCSC1=O` (configuration not stated), the compound was classed as inactive.
Take `CN(C)CCc1c[nH]c2ccc(CS(=O)(=O)N3CCCC3)cc12`: the max response was -24.1% (inactive) and the compound was classed as inactive.
With `CO[C@@H]1[C@@H](OC(N)=O)[C@@H](O)[C@H](Oc2ccc3c(O)c(NC(=O)c4ccc(O)c(CC=C(C)C)c4)c(=O)oc3c2C)OC1(C)C`, the max response is 0.197% (inactive) and the result was inactive.
Take `CCOc1cc(N)c(Cl)cc1C(=O)NCC1CN(Cc2ccc(F)cc2)CCO1` (configuration not stated): the max response was -10.3% (inactive) and the compound was classed as inactive.
Regarding `CCC(=O)O[C@]1(C(=O)SCF)[C@H](C)C[C@H]2[C@@H]3C[C@H](F)C4=CC(=O)C=C[C@]4(C)[C@@]3(F)[C@@H](O)C[C@@]21C`, the max response is 0.77% (inactive) and the compound was called inactive.
As for `Cc1oc(=O)oc1CN1CCN(c2cc3c(cc2F)c(=O)c(C(=O)O)c2n3C(C)S2)CC1` (configuration not stated), the compound was classed as inactive.
Take `NC1(c2ccc(-c3nc4ccn5c(=O)[nH]nc5c4cc3-c3ccccc3)cc2)CCC1`: the Potency was 25.9 µM (active) and the max response was -15.1% (inactive).
As for `C[C@@H](CN1CC(=O)NC(=O)C1)N1CC(=O)NC(=O)C1`, the Potency is 23.5 µM (active) and the max response was -7.01% (inactive).
For `OC(Cn1cncn1)(Cn1cncn1)c1ccc(F)cc1F`, the max response was -29.4% (inactive) and the outcome was inactive.
For `O=NN(CCCl)C(=O)NC1CCCCC1` the same measures were 4.22% (inactive) and “inactive”.
For `Clc1ccccc1CN1CCc2sccc2C1`, the max response was -7.82% (inactive).
As for `Cn1c(=O)c2c(ncn2CC(O)CO)n(C)c1=O` (configuration not stated), the max response is 2.18% (inactive) and the compound was classed as inactive.
With `Cc1cccc(N(C)C(=S)Oc2ccc3ccccc3c2)c1`, the max response is 0.266% (inactive) and 1.06% (inactive).
Turning to `CN(CCOc1ccc(CC2SC(=O)NC2=O)cc1)c1ccccn1` (configuration not stated), the compound was classed as inactive.
Consider `COC(c1ccccc1)(c1ccccc1)[C@H](Oc1nc(C)cc(C)n1)C(=O)O`, for which the max response is -18.5% (inactive) and -6.09% (inactive).
Consider `CCc1cc(C(N)=S)ccn1`, for which the max response is -10.8% (inactive) and the outcome was inactive.
Turning to `COCCCOc1cc(C[C@@H](C[C@H](N)[C@@H](O)C[C@H](C(=O)NCC(C)(C)C(N)=O)C(C)C)C(C)C)ccc1OC`, the max response was 0.78% (inactive) and the result was inactive.
For `CCN(C)C(=O)Oc1cccc([C@H](C)N(C)C)c1` the same measures were -4.32% (inactive) and “inactive”.
Take `CCn1cc(C(=O)O)c(=O)c2cc(F)c(N3CCNCC3)nc21`: the max response was -2.73% (inactive) and the compound was called inactive.
The like results for `CC[C@H](NC(C)C)[C@H](O)c1ccc(O)c2[nH]c(=O)ccc12` were, in that order, -10.6% (inactive) and “inactive”.
As to `CC(C)OC(=O)C(C(=O)OC(C)C)=C1SC=CS1`, the max response was -22% (inactive) and the outcome was inactive.
For `COc1ccc(-c2ccc3cc(C(=O)O)ccc3c2)cc1C12CC3CC(CC(C3)C1)C2` the same measures were -4.15% (inactive) and “inactive”.
For the compound `CCOC(=O)c1ccc(OC(=O)CCCCCN=C(N)N)cc1`, the max response was 4.21% (inactive) and the call was inactive.
Consider `O=S(=O)(c1cccc2cnccc12)N1CCCNCC1`, for which the outcome was inactive.
In the case of `CNC1CCCN(c2c(F)cc3c(=O)c(C(=O)O)cn(C4CC4)c3c2OC)C1` (configuration not stated), the max response was 0.986% (inactive) and -11% (inactive).
Consider `COc1ccc2c(c1)c(CC(=O)OCC(=O)O)c(C)n2C(=O)c1ccc(Cl)cc1`, for which the max response was -2.32% (inactive) and -4.14% (inactive).

The record behind these values is PubChem BioAssay (NCATS).
